This is an account of results in PubChem BioAssay (NCATS).

Experiment [1] can be described thus: AP1 Signaling Pathway (AID 357). Note: % is set by controls: 0 for no effect and ±100 for the full control effect. To be noted: ME-180 AP-1-bla reporter, EGF-induced, beta-lactamase ratio, 5 h. Put shortly: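 AP-1-bla ME-180 cells with beta-lactamase reporter under AP-1 response element, stimulated with EC50 EGF; compounds titrated, 5 hours at 37 degrees Celsius. CCF4 read at 460/530 nm ratio; positive and negative modulators judged by AC50.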

A short description of experiment [2]: Cell Viability - BJ (AID 421; calls by dose curve;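 note: potency is the fitted concentration of half-maximal effect; cells exposed to compound for 40 hours at 37 °C before readout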). To be noted: BJ fibroblast viability, qHTS. An outline of the steps:
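Cytotoxicity as drop in intracellular ATP (CellTiter-Glo, 20 min RT) after 40 hr compound exposure of BJ fibroblasts at 37 °C. Titrations scaled between DMSO and 100 uM tamoxifen, Hill-fitted for AC50.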
On the technique in general: qHTS replaces the single test concentration by a dilution series.

Experiment [3] can be described thus: Cell Viability - Hek293 (AID 427;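 active = compounds whose dose-response curve shows a full or clear partial loss of cell viability, called from curve shape rather than a numeric limit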;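 note: potency is the fitted concentration of half-maximal effect; cells exposed to compound for 40 hours at 37 °C before reading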). The note with it: qHTS. An outline of the steps:
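Luminescent ATP content (CellTiter-Glo, 20 min at room temperature) was measured after a 40 hr, 37 °C compound exposure of HEK293 cells. AC50 values came from Hill-equation fits of qHTS concentration-response data normalized to DMSO and 100 uM tamoxifen.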

The nature of experiment [4]: Stat Signaling Pathway (AID 446).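 Note: ME-180 cervical cancer cells given 40 pM IL-6 alongside compound; SIE-controlled beta-lactamase reporter measured as 460/530 nm FRET emission ratio; % is set by controls: 0 for no effect and ±100 for the full control effect.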 To be noted: ME-180 (cervical carcinoma) SIE beta-lactamase reporter, IL-6 stimulated, 5 h; at 17.2 µM (top of the series) unless noted. An outline of the steps:
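FRET read-out (405 nm excitation, 460/530 nm emission) of a beta-lactamase reporter under a STAT-inducible element in ME-180 cervical carcinoma cells. Cells with compound receive 40 pM IL-6 for 5 h. Values are normalised to AC90 stimulation and AC90 JAK-inhibitor controls.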

The target in experiment [5] is Glucocorticoid receptor (Homo sapiens) (UniProt P04150). The experiment is described as follows: GR-GFP Redistribution (AID 450;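 active = compounds whose dose series gives a full or clear partial fitted curve of increased nuclear translocation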; note: potency is the fitted concentration of half-maximal effect). To be noted: U2OS GR-GFP nuclear translocation, laser cytometry, 2 h.
Experiment [6] deals with Mitogen-activated protein kinase 10 (Mus musculus) (UniProt Q61831). The experiment is described as follows: JNK3 AlphaScreen Assay (AID 530).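 Note: kinase came from lysate of stimulated human HepG2 cells; signal reports phosphorylation of biotinylated GST-cJun 1-79 at Ser73 with 10 µM ATP; % is set by controls: 0 for no effect and ±100 for the full control effect.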 An outline of the steps:
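Kinase buffer: 20 mM Tris-HCl pH 7.6, 10 mM MgCl2, 1 mM DTT, 0.1 mM Na3VO4, 0.01% Tween-20; ATP 10 uM. Substrate biotin-GST-cJun(1-79), enzyme from activated HepG2 lysates. Detection by Ser73 phospho-antibody AlphaScreen.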
In general terms: Alpha assays give light when donor and acceptor beads are brought close together.

Experiment [7] in a line: Cell Viability - N2a (AID 540; active = well fitted curve in the direction sought with a large enough effect; an effect the other way counts as inactive or inconclusive; note: nearly all actives have a fitted effect of over 45% in size; note: potency is the fitted concentration of half-maximal effect;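 for activity change, negative = cytotoxicity: plate controls were DMSO alone for no effect and tamoxifen control for full effect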). The note with it: N2a mouse neuroblastoma cell viability; activity change, negative = cytotoxicity: at 92.2 µM (top of the series). An outline of the steps:
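N2a mouse neuroblastoma, 1500 cells/well, 5 hr settle; compound 40 hr, 37 °C; CellTiter-Glo 20 min RT; luminescence; Hill-fit AC50.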

A short description of experiment [8]: Cell Viability - NIH 3T3 (AID 541; active = well fitted curve in the direction sought with a large enough effect; an effect the other way counts as inactive or inconclusive; note: nearly all actives have a fitted effect of over 25% in size; note: potency is the fitted concentration of half-maximal effect;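 for activity change, negative = cytotoxicity: plate controls were DMSO alone for no effect and tamoxifen positive control for full effect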). To be noted: NIH 3T3 cell viability, qHTS; activity change, negative = cytotoxicity: at 92.2 µM (top of the series). Put shortly:
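qHTS format; 40 hr compound exposure, 37 °C; CellTiter-Glo luminescence (cellular ATP) read-out after 20 min at RT. Decrease in ATP = cytotoxicity; AC50 from standard Hill fit.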

Experiment [9] in a line: Cell Viability - HUV-EC-C (AID 542; active = well fitted curve in the direction sought with a large enough effect; an effect the other way counts as inactive or inconclusive; note: % is set by controls: 0 for no effect and ±100 for the full control effect; nearly all actives have a fitted effect of over 35% in size). An outline of the steps: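 Luminescent ATP read-out (CellTiter-Glo, 20 min room temperature) after 40 hr compound treatment of HUV-EC-C cells at 37 °C. Concentration-response data fitted with the standard Hill equation to give AC50; tamoxifen and doxorubicin served as positive controls.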
The nature of experiment [10]: Cell Viability - H-4-II-E (AID 543; active = well fitted curve in the direction sought with a large enough effect; an effect the other way counts as inactive or inconclusive; note: nearly all actives have a fitted effect of over 35% in size; note: potency is the fitted concentration of half-maximal effect). Put shortly:
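qHTS, rat hepatoma H-4-II-E, 1500 cells/well; 40 hr compound exposure, 37 °C; CellTiter-Glo ATP luminescence after 20 min RT; AC50 by standard Hill fit.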

Experiment [11] is described as follows: Cell Viability - Renal Proximal Tubule (AID 545; active = well fitted curve in the direction sought with a large enough effect; an effect the other way counts as inactive or inconclusive; note: nearly all actives have a fitted effect of over 40% in size; note: potency is the fitted concentration of half-maximal effect;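 for activity change, negative = cytotoxicity: 0% = DMSO only and -100% = 100 µM tamoxifen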). Put shortly: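 Cytotoxicity is scored as a concentration-dependent drop in cellular ATP in primary rat renal proximal tubule cells exposed for 40 hr. AC50 derives from Hill modelling.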
Experiment [12] is described as follows: Cell Viability - Mesenchymal (AID 546; active = well fitted curve in the direction sought with a large enough effect; an effect the other way counts as inactive or inconclusive;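 note: cells exposed to compound for 40 hours before reading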; note: potency is the fitted concentration of half-maximal effect;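 for activity change, negative = cytotoxicity: 0% = DMSO only and -100% = 100 µM tamoxifen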). Put shortly: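 CellTiter-Glo luminescence (intracellular ATP, 20 min room temperature) after 40 hr compound exposure at 37 °C of 1000 glomerulus-derived human kidney mesenchymal cells/well; AC50 values obtained by fitting qHTS concentration-response data to the Hill equation.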
Experiment [13] is described as follows: Cellular Toxicity (caspase-3) Jurkat (AID 655; active = well fitted curve in the direction sought with a large enough effect; an effect the other way counts as inactive or inconclusive;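 note: cells exposed to compound for 16 h at 37 °C before reading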). Put shortly: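 Caspase 3/7 activation is scored as increased luminescence in Jurkat cells cultured with compound for 16 hours in complete medium. AC50 values come from Hill fits of qHTS concentration-response data normalized to DMSO and 100 uM tamoxifen controls.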
The nature of experiment [14]: NFAT Signaling Pathway (AID 444).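 Note: carbachol stimulus at about its EC50 of 1 µM final; % is set by controls: 0 for no effect and ±100 for the full control effect.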 The note with it: Jurkat NFAT-bla M1, carbachol, beta-lactamase ratio, 5 h. An outline of the steps:
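Read-out: CCF4 FRET ratio (460 nm/530 nm) after 1 h RT dye loading, used for %activity and AC50 from titration series. Cells: Jurkat NFAT-β-lactamase/M1 line, treated with compound plus 1 uM carbachol for 5 h, 37 °C.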

Experiment [15] has as its target Glucocorticoid receptor (Homo sapiens) (UniProt P04150). The experiment is described as follows: GR-EFC Redistribution (AID 451; calls by dose curve; note: potency is the fitted concentration of half-maximal effect). The note with it: CHO-K1 GR-EFC translocation, beta-gal luminescence, 2 h. An outline of the steps: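 Translocation of GR-ED fusion to nuclear EA restores b-gal, read by luminescence after 1 h room-temperature detection. Engineered CHO-K1 biosensor cells, 1,000/well, exposed 2 h at 37 C to titrations up to 46 uM final.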

The target in experiment [16] is 3',5'-cyclic-AMP phosphodiesterase 4B (Homo sapiens) (UniProt Q07343). Briefly: qHTS Assay for Inhibitors of PDE-IV (AID 607; active = well fitted activation curve with a large enough effect in the main read-out, with a control signal flat, not every such curve was filed as active; note: % of control where 0% means no effect). An outline of the steps:
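Cell-based read-out of cAMP via a modified cyclic nucleotide-gated channel and membrane potential dye (535/590 nm) in HEK293 cells expressing PDE4 endogenously. Compounds tested up to 22.9 uM final; 100 uM RO 20-1724 reference.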

Experiment [17] can be described thus: Cell Viability - Jurkat (AID 426;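 active = dose-dependent loss of cell ATP signal giving a full or clear fitted curve, ranked by lower potency value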;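 note: potency is the fitted concentration of half-maximal effect; cells exposed to compound for 40 hours at 37 °C before ATP read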). To be noted: qHTS. An outline of the steps: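 Luminescent ATP read-out (CellTiter-Glo, 20 min at room temperature) after 40 hr compound exposure at 37 °C of Jurkat E6-1 cells, 5000/well. Decreased ATP taken as cytotoxicity; AC50 from standard Hill equation.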
A short description of experiment [18]: Cell Viability - HepG2 (AID 433; calls by dose curve; note: potency is the fitted concentration of half-maximal effect). The note with it: qHTS. Put shortly: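 Cytotoxicity is scored as loss of intracellular ATP in HepG2 cells exposed to compounds for 40 h. Concentration-response curves, normalized to DMSO and 100 uM tamoxifen, give AC50 values.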
The nature of experiment [19]: Cell Viability - SK-N-SH (AID 435; calls by dose curve; note: potency is the fitted concentration of half-maximal effect). The note with it: SK-N-SH neuroblastoma cell viability qHTS. Put shortly:
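Cells seeded at 1500 per well and incubated 5 hr at 37 °C. Compound added, then 40 hr at 37 °C. CellTiter-Glo added, 20 min at room temperature, luminescence read.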

Experiment [20] is described as follows: Cellular Toxicity (caspase-3) HepG2 (AID 654; active = well fitted curve in the direction sought with a large enough effect; an effect the other way counts as inactive or inconclusive;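 note: cells exposed to compound for 16 hours before reading; 0% = DMSO alone and 100% = caspase signal from 100 µM tamoxifen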). An outline of the steps: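 Luminescent Caspase-Glo 3/7 readout after 16 hr compound exposure of human hepatocellular carcinoma HepG2 cells at 37 °C; qHTS concentration-response, normalized DMSO = 0%, 100 uM tamoxifen = 100%; AC50 by standard Hill equation.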
Where [21] appears, read: at 17.2 µM (top of the series) unless noted.

Where “and” joins values, the source holds several entries; their conditions need not be identical. Identical values can stand only once. Unmarked numbers belong to inactive results. Records with an inconclusive call do not appear. Calls of active or inactive are those of the source. Unless noted, calls come from the whole dose curve; as a rule, active = well fitted curve in either direction with a large enough effect (not every such curve was filed as active); inconclusive = small, poorly fitted or top-dose-only effect, or another doubt; inactive = flat fitted curve, though single readings scatter.

Chain of Glucocorticoid receptor (Homo sapiens) (P04150 whole entry, looked up, the tested form may be a part): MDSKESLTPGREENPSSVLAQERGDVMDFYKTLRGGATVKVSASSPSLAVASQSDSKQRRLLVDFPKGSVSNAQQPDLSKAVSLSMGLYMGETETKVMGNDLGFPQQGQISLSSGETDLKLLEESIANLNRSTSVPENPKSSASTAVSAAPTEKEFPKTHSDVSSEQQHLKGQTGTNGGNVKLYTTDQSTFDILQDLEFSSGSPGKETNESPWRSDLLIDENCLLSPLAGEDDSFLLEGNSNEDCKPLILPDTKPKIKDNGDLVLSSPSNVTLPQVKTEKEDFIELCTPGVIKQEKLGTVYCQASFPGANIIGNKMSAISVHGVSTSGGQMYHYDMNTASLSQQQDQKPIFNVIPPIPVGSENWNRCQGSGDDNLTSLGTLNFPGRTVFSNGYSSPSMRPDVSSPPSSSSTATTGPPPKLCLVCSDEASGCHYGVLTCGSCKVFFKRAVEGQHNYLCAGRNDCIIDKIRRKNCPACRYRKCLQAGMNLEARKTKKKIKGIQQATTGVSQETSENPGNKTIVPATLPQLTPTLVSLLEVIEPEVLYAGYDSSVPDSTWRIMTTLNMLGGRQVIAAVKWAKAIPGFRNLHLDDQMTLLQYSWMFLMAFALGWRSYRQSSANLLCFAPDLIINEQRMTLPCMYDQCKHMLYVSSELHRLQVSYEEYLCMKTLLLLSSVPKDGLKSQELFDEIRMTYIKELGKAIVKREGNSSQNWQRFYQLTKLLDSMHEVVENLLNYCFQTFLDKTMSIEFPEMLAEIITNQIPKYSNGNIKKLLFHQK
Chain of 3',5'-cyclic-AMP phosphodiesterase 4B (Homo sapiens) (Q07343 whole entry, looked up): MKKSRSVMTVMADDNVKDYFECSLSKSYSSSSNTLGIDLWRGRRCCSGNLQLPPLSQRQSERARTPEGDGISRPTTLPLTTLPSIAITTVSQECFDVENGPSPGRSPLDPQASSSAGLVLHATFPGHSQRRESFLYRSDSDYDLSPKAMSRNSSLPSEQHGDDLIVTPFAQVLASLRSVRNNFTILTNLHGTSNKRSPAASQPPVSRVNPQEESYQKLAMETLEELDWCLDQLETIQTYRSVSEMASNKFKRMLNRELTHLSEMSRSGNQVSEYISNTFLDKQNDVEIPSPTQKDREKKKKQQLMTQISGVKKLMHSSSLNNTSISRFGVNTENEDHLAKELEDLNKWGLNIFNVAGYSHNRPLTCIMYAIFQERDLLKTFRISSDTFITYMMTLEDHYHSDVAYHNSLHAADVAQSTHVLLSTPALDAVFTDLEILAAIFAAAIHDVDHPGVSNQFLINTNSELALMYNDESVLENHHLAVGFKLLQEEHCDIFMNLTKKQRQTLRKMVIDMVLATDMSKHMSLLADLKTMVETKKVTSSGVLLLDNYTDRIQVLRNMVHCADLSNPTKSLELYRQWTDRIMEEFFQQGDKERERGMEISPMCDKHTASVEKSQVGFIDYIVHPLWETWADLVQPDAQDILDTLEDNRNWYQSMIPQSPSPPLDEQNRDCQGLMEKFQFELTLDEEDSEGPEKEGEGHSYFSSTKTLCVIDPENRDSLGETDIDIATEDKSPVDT

Turning to `CC[C@H](C)C(=O)O[C@H]1C[C@@H](C)C=C2C=C[C@H](C)[C@H](CC[C@@H]3C[C@@H](O)CC(=O)O3)[C@H]21`, in [1] (setting [21]), the activity change, negative = inhibition was -19.5%. For the same compound, the Potency in experiment [2] was above 92 µM; in experiment [3], above 92 µM; in experiment [5], above 20.6 µM; in experiment [7] it was 2 µM (active); in [10], 7.94 µM (active); in experiment [11] it was 2 µM (active). Moreover, the Potency in experiment [12] was 7.94 µM (active). In addition, the activity, negative = inhibition in experiment [4] was -3.85%. For the same compound, the Potency entry in experiment [6] and in experiment [9] was “inactive” in each case. Moreover, the activity change, negative = cytotoxicity in [8] is -92.8% (active). The call in experiment [13] was inactive.
Consider `N[C@@H](Cc1ccc(O)c(O)c1)C(=O)O`, for which the activity change, negative = inhibition in [1] (at 17.2 µM (top of the series)) was -2.87%; in experiment [1] (at 38 µM (top of the series)), -2.2%; in experiment [14] (at 17.2 µM (top of the series)) it was 1.41%; in experiment [14] (at 38 µM (top of the series)) it was 18.2%. In [4], the activity, negative = inhibition was 4.83%. Besides, the Potency in experiment [5] is > 46 µM and > 20.6 µM; in experiment [15], > 46 µM and > 20.6 µM. Besides, in [6], the Potency entry is “inactive”. The compound was classed as inactive in experiment [16].
Regarding `CCn1cc(C(=O)O)c(=O)c2cc(F)c(N3CCNCC3)cc21`, the activity change, negative = inhibition in experiment [1] (setting [21]) is -6.52% and 0.998%; in experiment [14] (setting [21]), 1.51% and 17.3%. For the same compound, the activity, negative = inhibition in experiment [4] is 1.48% and 7%. Further, the Potency in experiment [5] and in [15] was above 20.6 µM in each case. For the same compound, the Potency result in experiment [6] is “inactive”. Moreover, the compound was called inactive in experiment [16].
For the compound `CCc1cc(C(N)=S)ccn1`, the results for the activity change, negative = inhibition in experiment [1] (setting [21]) and in [14] (setting [21]) were -4.73% and 5.86%, respectively. Also, the Potency in [2] was above 92 µM; in experiment [17] it was above 92 µM; in experiment [3], above 92 µM; in experiment [18], above 92 µM; in [19] it was above 92 µM; in experiment [5] it was above 20.6 µM. Besides, the Potency in experiment [15] was above 20.6 µM. Also, the activity, negative = inhibition in experiment [4] was -6.82%. In addition, the Potency entry in [6], in [7], in [9], in experiment [10], in experiment [11] and in experiment [12] was “inactive” throughout. For the same compound, the Potency result in experiment [20] is “inactive”. In [8], the activity change, negative = cytotoxicity is -7.33%. For the same compound, the result in experiment [16] and in experiment [13] was inactive.
As for `COc1ccc2cc3[n+](cc2c1OC)CCc1cc2c(cc1-3)OCO2`, the activity change, negative = inhibition in experiment [1] (setting [21]) was 10.1%. In addition, the Potency in [2] was above 92 µM; in experiment [19], above 92 µM; in experiment [5] it was above 20.6 µM; in experiment [15] it was above 20.6 µM; in experiment [7], 1.26 µM (active); in experiment [8], 1 µM (active). For the same compound, the activity, negative = inhibition in experiment [4] was -1.52%. Also, the Potency result in [6], in experiment [9], in experiment [10], in experiment [11], in experiment [12] and in experiment [20] was “inactive” throughout. In addition, the result in [16] and in [13] was inactive.
